Results as given in paper PMC5540273 (PLoS ONE, 2017).

Assays:
Conditions in all cases: concentration: 1 μM, replicates: in singlicate; n = 1
VRK2 = system: VRK2
WEE1 = system: WEE1
WEE2 = system: WEE2
WNK1 = system: WNK1
WNK2 = system: WNK2
WNK3 = system: WNK3
WNK4 = system: WNK4
YANK1 = system: T1, YANK1
T1 construct: gene STK32A

YANK2 = system: T2, YANK2
T2 construct: gene STK32B

YANK3 = system: T3, YANK3
T3 construct: gene STK32C

YES = system: T4, YES
T4 construct: gene YES1

YSK1 = system: T5, YSK1
T5 construct: gene STK25

YSK4 = system: T6, YSK4
T6 construct: gene MAP3K19

ZAK = system: ZAK
ZAP70 = system: ZAP70
p38-alpha = system: T7, p38-alpha
T7 construct: gene MAPK14

p38-beta = system: T8, p38-beta
T8 construct: gene MAPK11

p38-delta = system: p38-delta
p38-gamma = system: T9, p38-gamma
T9 construct: gene MAPK12
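Note: KINOMEscan kinase panel screen.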

Compound	%Inh (VRK2) [%]	%Inh (WEE1) [%]	%Inh (WEE2) [%]	%Inh (WNK1) [%]	%Inh (WNK2) [%]	%Inh (WNK3) [%]	%Inh (WNK4) [%]	%Inh (YANK1) [%]	%Inh (YANK2) [%]	%Inh (YANK3) [%]	%Inh (YES) [%]	%Inh (YSK1) [%]	%Inh (YSK4) [%]	%Inh (ZAK) [%]	%Inh (ZAP70) [%]	%Inh (p38-alpha) [%]	%Inh (p38-beta) [%]	%Inh (p38-delta) [%]	%Inh (p38-gamma) [%]
CCCc1ccc(S(=O)(=O)NC2CCN(c3ccnc(Nc4ccc(F)cc4)n3)C2)cc1 (stereo not drawn) [GSK1379715]	7	6	0	17	0	20	4	18	0	100	22	100	31	67	0	3	0	29	0
COc1ccccc1-c1ccc2c(NC(=O)C3CC3)n[nH]c2n1 [SB-711239]	21	8	5	7	0	37	0	15	0	20	0	0	0	0	13	26	9	6	2
Cc1cccc(-c2nc(-c3ccc(S(C)(=O)=O)cc3)sc2-c2ccnc(NCCc3ccccc3)c2)c1	0	0	9	0	0	0	0	0	13	14	0	11	0	29	9	82	40	12	16
Nc1nc(-c2nccs2)c(-c2ccnc3ccccc23)s1 [GW693542]	0	22	9	20	28	35	28	9	3	0	17	10	28	39	0	0	0	22	30
O=S(=O)(c1ccc(-c2ccnc3[nH]ccc23)cc1)N1CCCC1 [GSK846226]	0	8	2	5	7	3	0	11	0	0	8	21	63	0	0	6	0	11	6
CS(=O)(=O)c1ccc(-c2nc3n(c2-c2ccncc2)CCC3)cc1 [SKF-105942]	12	0	10	0	0	0	29	0	0	100	33	5	1	0	0	0	0	31	14
Cc1ccc(C(=O)Nc2ccc(Nc3ccnc4cc(-c5ccccn5)ccc34)cc2O)cc1.Cl [GW440146]	0	39	0	10	8	36	39	0	14	30	42	0	14	48	9	0	0	42	11
COc1ccc2nc(-c3cccc(C)n3)nc(Nc3ccncc3)c2c1 [GSK204919]	33	0	2	5	3	8	9	19	2	18	13	0	13	0	0	58	0	12	0
Cl.O=C(Nc1cccc(-c2nn3ncccc3c2-c2ccnc(Nc3cccnc3)n2)c1)c1c(F)cccc1F [GSK312879]	10	0	0	13	7	10	0	7	10	32	73	0	32	28	0	3	6	24	0
COc1cccc(-c2cc(-c3c[nH]nc3-c3ccccn3)ccn2)c1 [GW680338]	24	19	4	0	17	26	25	2	0	0	0	0	0	0	10	27	7	20	0
O=C(Nc1ccccc1)Nc1cccc(Oc2ccc3nccn3n2)c1	0	0	41	0	0	0	17	0	29	0	0	0	87	35	0	0	0	0	19
C[C@@H]1CCCCN1c1cc(-c2ccc3c(N)n[nH]c3c2)nc(N)n1 [GSK2258759]	0	0	13	0	6	16	39	3	0	0	14	0	0	0	0	80	0	26	0
COC(=O)c1c(-c2ccccc2)c2cc(OC)ccc2c(=O)n1Cc1ccccc1	0	0	9	0	0	0	0	0	4	0	0	1	0	20	0	36	7	42	0
Cc1ccc(NC(=O)Nc2cccc(Cl)c2)cc1-c1ccc(C(=O)Nc2ccncc2)cc1 [GSK1398468]	0	2	21	7	0	18	24	10	0	0	13	14	92.3	68	20	37	3	37	0
Cl.Oc1ccc(-c2nc(-c3ccccc3)[nH]c2-c2ccncc2)cc1 [SB-428218]	64	64	8	0	0	0	60	8	0	21	17	4	13	10	0	63	0	43	0
CC(C)(C)c1ccc(C(=O)Nc2cn3cc(-c4cccnc4)ccc3n2)cc1	0	0	0	0	36	0	26	3	0	20	10	1	66	19	0	1	30	46	21
Cl.c1ccc(-c2n[nH]cc2-c2ccnc(-c3ccc(CN4CCOCC4)cc3)c2)nc1 [GW776245]	0	16	0	0	0	0	0	0	0	0	0	0	0	13	0	17	23	7	55
Cc1cccc(-c2nc(Nc3cccc(C(N)=O)c3)c3ccccc3n2)n1 [GW876019]	0	5	9	0	0	0	0	0	0	0	19	12	0	0	0	0	34	16	58
